Experimental data taken from PubChem BioAssay (NCI).
This is part of a sample that, as a whole, favours compounds with a hit. Of some 83,000 tested, about 20% had one in any assay.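 Negative percent growth values reflect cell death: -40 means 40% of the cells present at the start died, and -100 means all died.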 The source made the active and inactive calls. The calls were made as follows: active = growth percent below 10; inactive = the rest.

These molecules were tested on SK-MEL-5 melanoma (assay: NCI-60 one-dose screen, 48 h (100 = growth as untreated, 0 = no growth, -100 = all killed)). Details: 10 µM.

SMILES | growth
Clc1ccc(/C=C2\CCCC3C2=Nc2ccccc2NC3c2ccc(Cl)cc2)cc1 (stereo not given) | 88.7% (inactive)
CCC(c1ccc(OC)cc1)C(CC)c1ccc(O)c(CN2CCN(C)CC2)c1 (stereo not given) | 4.57% (active)
CC[C@@H](C(=O)[C@H](C)[C@H](O)[C@@H](C)[C@H]1O[C@H]([C@@H](CC)C(=O)N(CC)CC)CC[C@H]1C)C1O[C@]2(C=C[C@@H](O)[C@]3(CC[C@@](C)([C@H]4CC[C@](O)(CC)[C@H](C)O4)O3)O2)[C@H](C)C[C@@H]1C (stereo not given in full) | -74.7% (active)
c1ccc(/C(=N\Nc2ccc3ccccc3n2)c2ccccn2)cc1 | -51.3% (active)
O=C(NCCCNS(=O)(=O)c1ccc(Cl)cc1)Nc1ccc(-n2cc(-c3ccncc3)c(-c3ccc(Cl)c(O)c3)n2)cc1 | 2.07% (active)
Nc1ncnc2c1ncn2C1(CO)OCC(O)C(O)C1O (stereo not given) | 103% (inactive)
CN(C)CCOc1ccc(-c2nc3sccn3c2-c2ccnc(S(C)(=O)=O)n2)cc1 | 101% (inactive)
CC[C@H]1OC(=O)[C@H](C)[C@@H](O[C@H]2C[C@@](C)(OC)[C@@H](O)[C@H](C)O2)[C@H](C)[C@@H](O[C@@H]2O[C@H](C)C[C@H](N(C)C)[C@H]2O)[C@](C)(OC)C/C(C)=C2/O[C@@]1(C)C=C2C | 18.8% (inactive)
COc1cc(/C=C2\CCCC3=C2NC(N)=NC3c2cc(OC)c(OC)c(OC)c2)cc(OC)c1OC (stereo not given) | -96.5% (active)
O=[N+]([O-])c1cccc(/C=N/NC(=S)NC23CC4CC(CC(C4)C2)C3)c1 | 85.7% (inactive)
CNC(=O)c1cc(Oc2ccc3c(c2)sc2nc(-c4ccc(N)cc4)cn23)ccn1 | -0.651% (active)
COc1ccc2c(c1)OC(N)=C(C#N)C2c1cc(OC)c(OC)c(OC)c1 (stereo not given) | -46.2% (active)
S=C(NCc1ccccc1)NCc1ccccc1 | 98.3% (inactive)
CC(=O)OC1C=CC(OC(C)=O)O1 (stereo not given) | 104% (inactive)
Cc1ccc(Cl)cc1NC(=O)CCl | 58.1% (inactive)
CCC(C)[C@H](NC(C)=O)C(=O)N[C@@H](CCCNC(=N)N)C(=O)N[C@@H](CCCCN)C(=O)N[C@@H](CC1CCC(O)CC1)C(=O)NC(C(=O)N[C@@H](CCSC)C(=O)N[C@@H](CCCNC(=N)N)C(=O)N[C@@]1(C)CCC/C=C\CCC[C@@](C)(C(=O)NC(C(=O)N[C@@H](CCC(=O)O)C(=O)N[C@@H](CC(C)C)C(=O)N[C@H](C(=O)N[C@@H](CCC(=O)O)C(N)=O)C(C)C)[C@@H](C)O)NC(=O)[C@H](CCC(N)=O)NC(=O)[C@H](CC(C)C)NC(=O)[C@H](CC(C)C)NC1=O)[C@@H](C)O (stereo not given in full) | 102% (inactive)
COc1cc2cc(Oc3ccc(NC(=O)c4cccc(C(F)(F)F)c4)cc3)c(C)nc2cc1OC | 2.78% (active)
COC(=O)C1(O)NC(=C(C#N)C#N)C(C#N)=C1C(=O)c1ccc(OC)c(OC)c1 (stereo not given) | 101% (inactive)
COc1ccc(-c2onc(N)c2-c2cc(OC)c3c(c2)OCO3)cc1 | 1.27% (active)
NC(N)=N/N=C(\c1ccccc1)C(O)c1ccccc1 (stereo not given) | 103% (inactive)

SMILES | growth
COc1cc2cc(Oc3ccc(NC(=O)c4ccccc4)cc3)c(C)nc2cc1OC | 80.2% (inactive)
CS(=O)(=O)c1nccc(-c2c(-c3cccc(OCc4ccc(F)cc4)c3)nc3sccn23)n1 | 5.39% (active)
CCOC(=O)c1cc(C(=O)c2ccc(F)cc2F)n2ccccc12 | 92.6% (inactive)
O=C(N/N=C/c1ccc(Cl)cc1)c1ccccc1Nc1cccc(C(F)(F)F)c1 | 34% (inactive)
CC(C)(C)OC(=O)N1CCc2c(sc3ncnc(N/N=C/c4ccccc4Br)c23)C1 | 66.6% (inactive)
CC(C)N(CCOc1ccc(-c2nc3sccn3c2-c2ccnc(S(C)(=O)=O)n2)cc1)C(C)C | 39.2% (inactive)
CN(C)CCCOc1ccc(NC2=C(Cl)C(=O)C(Nc3ccc(OCCCN(C)C)cc3)=C(Cl)C2=O)cc1 | -96.6% (active)
COc1cccc(C2C(C#N)=C(N)Oc3cc(N)ccc32)c1 (stereo not given) | 21.5% (inactive)
Cc1ccc(NCCN(C)CC(C)O)c2c(=O)c3ccccc3sc12 (stereo not given) | 58.1% (inactive)
CCCCN(CCCC)C(=O)[C@H](CC)[C@@H]1CC[C@@H](C)[C@@H]([C@H](C)[C@@H](O)[C@@H](C)C(=O)[C@H](CC)C2O[C@]3(C=C[C@@H](O)[C@]4(CC[C@@](C)([C@H]5CC[C@](O)(CC)[C@H](C)O5)O4)O3)[C@H](C)C[C@@H]2C)O1 (stereo not given in full) | -92% (active)
CC(C)N(CCOc1cccc(-c2nc3sccn3c2-c2ccnc(S(C)(=O)=O)n2)c1)C(C)C | 3.97% (active)
NC(=O)c1cccc(-n2ccc3cc(NC(=O)Nc4ccc(Cl)c(C(F)(F)F)c4)ccc32)n1 | 78.3% (inactive)
COc1cccc(-c2nc3sccn3c2-c2cccc(S(C)(=O)=O)c2)c1 | 94.8% (inactive)
COc1ccc(Cl)cc1Nc1nc(C(F)(F)F)ccc1C(=O)N/N=C/c1ccc(Cl)cc1 | 24.3% (inactive)
CCOc1ccccc1/C=N\N=C\c1ccccc1O | 95.5% (inactive)
CN(C)c1ccc(/C=N/NC(=O)c2ccccc2Nc2cccc(C(F)(F)F)c2)cc1 | 81.8% (inactive)
COc1cc2cc(Oc3ccc(NC(=O)Nc4cccc(C(F)(F)F)c4)cc3)c(C)nc2cc1OC | -86.1% (active)
O=C(Nc1cc(Cl)cc2c1-c1ccc(Cl)cc1C2O)C(Cl)Cl (stereo not given) | 41.5% (inactive)
C/C(=N\O)c1ccc(NC(=O)CSc2nnc(-c3ccccc3)n2-c2ccccc2)cc1 | 48.6% (inactive)
CCN(CC)CCCOc1cccc2c1C(=O)c1cccc(OCCCN(CC)CC)c1C2=O | 46.6% (inactive)
